Experimental findings from PubChem BioAssay (NCATS) are described below.

Experiment in all cases: qHTS profiling for inhibitors of Plasmodium falciparum proliferation (AID 504749); further: nearly all actives have a fitted effect of over 60% in size
Holding throughout (conditions): P. falciparum in erythrocytes, SYBR Green DNA, 72 h; series mostly up to 28.7 µM

In one assay the test system is CP269. In a few lines: (§1)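 Three-day growth assay of blood-stage parasites in erythrocytes (0.3% parasitemia, 2.5% hematocrit) at 37 C, 5% CO2, quantified by SYBR Green DNA staining after overnight detergent lysis.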
A further assay deals with CP286. Put shortly:
as §1

The next assay concerns CP291. In a few lines:
as §1

A further assay has as its system CP297. Put shortly:
as §1

In another assay the test system is CP305. In a few lines:
as §1

The subject of another assay is CP315. In a few lines:
as §1

The next assay concerns CP325. In a few lines:
as §1

For a further assay, the system named is CP329. Put shortly:
as §1

A further assay has as its system CP335. In a few lines: as §1
The next assay relates to DFO2036. In a few lines:
as §1

The test system of another assay is DIV14. In a few lines: as §1
For a further assay, the system named is DIV17. Put shortly:
as §1

The next assay deals with DIV30. In a few lines: as §1
Another assay relates to Dd2. In a few lines:
as §1

Another assay relates to ECU. Put shortly:
as §1

For a further assay, the system named is FAB9. Put shortly:
as §1

A further assay relates to GB4. In a few lines: as §1
The test system of a further assay is HB3. Put shortly:
as §1

For a further assay, the system named is ICS. Put shortly: as §1
The next assay concerns JCK. In a few lines: as §1

Inconclusive results are not listed. Calls of active or inactive are those of the source. The call rests on the fitted dose curve; in most records, active means well fitted inhibition curve with a large enough effect; inconclusive means small, poorly fitted or top-dose-only effect; inactive means flat fitted curve, though single readings scatter.
Potency means the concentration at half of the fitted maximal effect.

With `CC(=O)[C@H]1CC[C@H]2[C@@H]3CC[C@H]4C[C@H](O)CC[C@]4(C)[C@H]3C(=O)C[C@]12C`, the Potency result in the assay with CP269, in the assay with CP286, with CP291, in the assay on CP297, in the assay on CP305 and in the assay with CP315 was “inactive” in each case. Besides, the Potency result with CP325, in the assay on CP329, with CP335, in the assay on DFO2036, with DIV14 and with DIV17 was “inactive” each time. For the same compound, the Potency result in the assay on DIV30, in the assay with Dd2, with ECU, in the assay with FAB9, in the assay with GB4 and in the assay on HB3 was “inactive” throughout. The Potency result in the assay with ICS and with JCK was “inactive” each time.
As to `OCCOc1ccccc1`, the Potency result in the assay with CP269, in the assay on CP286, in the assay with CP291, in the assay on CP297, in the assay on CP305 and with CP315 was “inactive” throughout. Also, the Potency result in the assay on CP325, in the assay with CP329, in the assay on CP335, with DFO2036, in the assay with DIV14 and in the assay on DIV17 was “inactive” in each case. For the same compound, the Potency result in the assay with DIV30, in the assay with Dd2, in the assay with ECU, with FAB9, with GB4 and with HB3 was “inactive” each time. The Potency result in the assay on ICS and in the assay on JCK was “inactive” throughout.
In the case of `FC(F)(F)c1cccc(C2=CCN(CCc3ccc4ccccc4c3)CC2)c1`, the Potency entry in the assay with CP269, in the assay on CP286, in the assay on CP291, in the assay with CP297, in the assay on CP305 and in the assay on CP315 was “inactive” each time. In addition, the Potency entry in the assay with CP325, in the assay on CP329, in the assay on CP335, with DFO2036, with DIV14 and in the assay with DIV17 was “inactive” each time. Moreover, the Potency entry with DIV30, in the assay with Dd2, in the assay with ECU, in the assay with FAB9, in the assay with GB4 and with HB3 was “inactive” throughout. Besides, the Potency result in the assay on ICS and in the assay on JCK was “inactive” throughout.
Regarding `NN=C(N)N`, the Potency result in the assay with CP269, with CP286, in the assay with CP291, in the assay on CP297, in the assay with CP305 and with CP315 was “inactive” in each case. The Potency result in the assay on CP325, in the assay on CP329, with CP335, in the assay with DFO2036, with DIV14 and with DIV17 was “inactive” each time. The Potency entry in the assay with DIV30, in the assay on Dd2, with ECU, in the assay on FAB9, with GB4 and in the assay on HB3 was “inactive” each time. Besides, the Potency entry in the assay with ICS and with JCK was “inactive” each time.
Take `CC(C)CC(N(C)C)C1(c2ccc(Cl)cc2)CCC1` (configuration not stated): the Potency result in the assay with CP269, with CP286, in the assay with CP291, in the assay on CP297, with CP305 and in the assay with CP315 was “inactive” in each case. Besides, the Potency entry with CP325, in the assay on CP329, in the assay with CP335, in the assay with DFO2036, in the assay on DIV14 and with DIV17 was “inactive” each time. In addition, the Potency entry in the assay with DIV30, in the assay with Dd2, with ECU, with FAB9, in the assay on GB4 and in the assay with HB3 was “inactive” in each case. In addition, the Potency result in the assay on ICS and with JCK was “inactive” in each case.
On to `Oc1ccccc1-c1ccccc1`, for which the Potency entry in the assay with CP269, in the assay with CP286, in the assay on CP291, with CP297, with CP305 and with CP315 was “inactive” throughout. Further, the Potency entry with CP325, with CP329, in the assay on CP335, in the assay with DFO2036, in the assay on DIV14 and with DIV17 was “inactive” throughout. In addition, the Potency entry in the assay with DIV30, with Dd2, with ECU, in the assay on FAB9, in the assay with GB4 and in the assay on HB3 was “inactive” in each case. Moreover, the Potency result in the assay with ICS and with JCK was “inactive” throughout.
For the compound `O=C1NCN(c2ccccc2)C12CCN(CC1COc3ccccc3O1)CC2` (configuration not stated), the Potency result with CP269, in the assay on CP286, in the assay with CP291, in the assay with CP297, in the assay with CP305 and in the assay with CP315 was “inactive” throughout. Also, the Potency entry in the assay with CP325, in the assay on CP329, with CP335, in the assay on DFO2036, in the assay on DIV14 and in the assay on DIV30 was “inactive” each time. Moreover, the Potency result in the assay with Dd2, with ECU, in the assay on FAB9, with GB4, in the assay on HB3 and in the assay on JCK was “inactive” in each case. In the assay on ICS, the Potency was 8.91 µM (active).
For the compound `CCOP(=S)(OCC)Oc1cc(C)nc(C(C)C)n1`, the Potency entry in the assay with CP269, with CP286, with CP291, in the assay with CP297, with CP305 and in the assay with CP315 was “inactive” in each case. Further, the Potency entry with CP325, in the assay with CP329, with CP335, with DFO2036, with DIV14 and in the assay with DIV17 was “inactive” in each case. Also, the Potency result in the assay with DIV30, in the assay on Dd2, with ECU, in the assay with FAB9, in the assay with GB4 and with HB3 was “inactive” each time. The Potency result in the assay on ICS and in the assay with JCK was “inactive” each time.
Take `CCC(C(N)=O)N1CCCC1=O` (configuration not stated): the Potency result in the assay with CP269, with CP286, in the assay with CP291, in the assay with CP297, with CP305 and in the assay with CP315 was “inactive” each time. Also, the Potency result with CP325, in the assay with CP329, with CP335, in the assay on DFO2036, in the assay on DIV14 and with DIV17 was “inactive” in each case. In addition, the Potency result in the assay on DIV30, with Dd2, in the assay on ECU, in the assay on FAB9, in the assay on GB4 and in the assay with HB3 was “inactive” in each case. Moreover, the Potency result in the assay with ICS and in the assay on JCK was “inactive” throughout.
In the case of `COc1ccccc1N1CCNCC1`, the Potency result in the assay on CP269, in the assay on CP286, with CP291, in the assay with CP297, in the assay on CP305 and in the assay on CP315 was “inactive” each time. Moreover, the Potency entry with CP325, in the assay with CP329, in the assay on CP335, in the assay with DFO2036, in the assay on DIV14 and in the assay with DIV17 was “inactive” throughout. For the same compound, the Potency result with DIV30, in the assay on Dd2, with ECU, with FAB9, in the assay on GB4 and with HB3 was “inactive” each time. In addition, the Potency entry with ICS and with JCK was “inactive” throughout.
Turning to `O=P1(NCCCl)OCCCN1CCCl` (configuration not stated), the Potency result with CP269, in the assay on CP286, in the assay on CP291, in the assay with CP297, in the assay with CP305 and in the assay on CP315 was “inactive” in each case. Further, the Potency entry in the assay on CP325, with CP329, in the assay with CP335, in the assay on DFO2036, with DIV14 and in the assay on DIV17 was “inactive” in each case. For the same compound, the Potency entry with DIV30, in the assay on Dd2, with ECU, in the assay on FAB9, in the assay on GB4 and in the assay with HB3 was “inactive” throughout. The Potency entry in the assay on ICS was “inactive”.
`CC[N+](CC)(CC)CC`: the Potency entry in the assay on CP269, in the assay with CP286, in the assay with CP291, in the assay with CP297, in the assay on CP305 and in the assay on CP315 was “inactive” throughout. The Potency result in the assay on CP325, in the assay with CP329, with CP335, in the assay on DFO2036, in the assay with DIV14 and in the assay on DIV17 was “inactive” in each case. Moreover, the Potency entry in the assay with DIV30, with Dd2, in the assay on ECU, in the assay on FAB9, with GB4 and with HB3 was “inactive” throughout. Moreover, the Potency entry with ICS and in the assay on JCK was “inactive” throughout.
`NCCc1cc(O)c(O)cc1O`: the Potency entry in the assay with CP269, in the assay on CP286, in the assay with CP291, in the assay with CP297, in the assay with CP305 and with CP315 was “inactive” in each case. For the same compound, the Potency result in the assay with CP325, in the assay with CP329, with CP335, in the assay on DFO2036, with DIV14 and in the assay on DIV17 was “inactive” each time. For the same compound, the Potency result with DIV30, in the assay on ECU, in the assay with FAB9, with GB4, in the assay on HB3 and with ICS was “inactive” throughout. The Potency entry in the assay with JCK is “inactive”.
